Assay outcomes as filed in PubChem BioAssay.
Compounds with a hit are over-represented: about 19% of the library has one in this group of screens.
TDP1 cell CPT: DT40-hTDP1 cell growth loss with CPT; chicken DT40 Tdp1-/-;hTDP1 cells + 20 nM CPT, ATP luminescence, 48 h; Potency, µM (highest dose often 46.2 µM), without a hit: at the highest dose activity change, negative = growth inhibition, hits mostly inhibitors; 12% of 420,000 active; also: potency is read from the fitted curve at half-maximal effect; nearly all actives have a fitted effect of over 55% in size
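Cell growth measured by CellTiter-Glo luminescence after a minimum 48 h, 37 C compound exposure with 20 nM CPT in Tdp1-knockout DT40 cells stably expressing hTDP1, seeded 400/well; qHTS titration format.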
TDP1 cell noCPT: qHTS for Inhibitors of human tyrosyl-DNA phosphodiesterase 1 (TDP1): qHTS in cells in absence of CPT; DT40 Tdp1-/- hTDP1 cells, no CPT, ATP luminescence, 48 h; Potency, µM (series often up to 46.2 µM), inactives show at the top dose activity change, negative = growth inhibition, usual class: inhibitors; 15% of 420,000 active; AID 686978, 2013; also: potency is read from the fitted curve at half-maximal effect; nearly all actives have a fitted effect of over 55% in size
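Readout: luminescence from CellTiter-Glo after 30 min in the dark at RT. Cells: DT40 Tdp1-/- with stable hTDP1, 400/well. Exposure: compounds alone, ≥48 hr, 37 °C.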
HT1080 IDH1KD tx: kills HT-1080 cells with IDH1 knockdown; HT-1080 IDH1 knockdown viability, ATP luminescence, 48 h; 2% of 360,000 active; AID 686971; Potency, µM (doses to about 46.1 µM), for inactives: top-dose activity, negative = toxicity, hits mostly cytotoxic;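 also: potency is read from the fitted curve at half-maximal effect; 0% = DMSO wells and -100% = cell-free medium wells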
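CellTiter-Glo luminescence after 48 h compound exposure at 37 degrees C of IDH1-knockdown HT-1080 cells in 5% FBS RPMI. %Activity scaled between DMSO wells and cell-free media wells, with curves fitted and assigned curve classes.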
HT1080-NT tox: kills 2HG-producing HT-1080-NT fibrosarcoma cells. 1.6% of 360,000 active. Potency, µM (series often up to 46.1 µM), without a hit: at the top dose activity, negative = less viability, actives largely listed as cytotoxic. AID 686970. HT-1080-NT fibrosarcoma viability, CellTiter-Glo ATP luminescence, 48 h;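 also: NT is the 2HG producing partner of a matched IDH1 knockdown line; potency is read from the fitted curve at half-maximal effect; 0% = DMSO-treated cells and -100% = media-only wells without cells; nearly all actives have a fitted effect of over 55% in size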
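Read-out is CellTiter-Glo luminescence after 10 minutes at room temperature, following 48 hours' compound treatment of HT-1080-NT cells (750 cells/well, RPMI, 5% FBS, 37 degrees C).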
IL-1B inflam inh: inhibitors of inflammasome signaling (IL-1 beta secretion) | 4.7% of 360,000 active | THP-1 LPS/ATP IL-1B secretion, AlphaLISA, 16 h; active compounds read low | activity change, % at 57.5 µM | AID 743279; in the data active = activity change below about -50%; inconclusive = mostly about -30% to -49%
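Secreted IL-1B measured by AlphaLISA bead assay after 16 h compound exposure of THP-1 cells; compounds (final up to 57.5 uM) added 1 h before LPS (250 ng/mL) and ATP (1.25 mM) stimulation; lower signal means less secretion.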
Active calls of the source: *; i = inactive; ? = inconclusive; · = no result given; ! = repeats disagree; [ ] = dose if it differs, or a comment. Unless noted, calls follow the shape of the dose curve; as a rule, active = well fitted curve in the direction sought with a large enough effect; inconclusive = small, poorly fitted or top-dose-only effect, or another doubt; inactive = no such curve, though single readings can be large; an effect the other way counts as inactive or inconclusive. Unless noted, % is scaled to controls: 0 for no effect and ±100 for the full control effect.

SMILES	TDP1 cell CPT	TDP1 cell noCPT	HT1080 IDH1KD tx	HT1080-NT tox	IL-1B inflam inh
CC(C)NC(=O)C1C(c2ccc(C(F)(F)F)cc2)=Nc2ccccc2N1C(=O)c1cccc2ccccc12 (centres undefined)	?	?	2%	12%	29
Cc1ccc(S(=O)(=O)CCC(=O)N(CCCN2CCOCC2)c2nc3ccccc3s2)cc1	2.3µM*	2.9µM*	-11%	-5%	-72*
O=C(CCN1C(=O)C2C3C=CC(C3)C2C1=O)Nc1ccccn1 (centres undefined)	-2%	-5%	-1%	-2%	16
CCOc1ccc(S(=O)(=O)Nc2cccc(C(=O)N(C)CC(=O)Nc3ccc(OC)cc3)c2)cc1	-26%	-30%	-6%	-3%	5
Cc1cc(C(=O)c2ccccc2)c(NC(=O)CCl)s1	9.2µM*	23µM*	?	?	-100*
CN(c1ccc(OCC(=O)N2CCN(c3ccc(F)cc3)CC2)cc1)S(=O)(=O)c1cccs1	?	26µM*	-25%	-15%	-21
CCN1CCN(c2ncnc3sc4c(c23)CCC(C)C4)CC1 (centres undefined)	-10%	-12%	1%	1%	2
CCOC(=O)c1c(-c2ccccc2)csc1NC(=O)CSc1nnnn1C	18µM*	?	11µM*	?	-8
Cc1cccc(CNC(=O)c2ccc(NC(=O)N3CCSc4ncccc43)cc2)c1	-7%	-35%	·	·	·
COc1ccc(CNC(=O)CSc2nc(SC)ns2)cc1	4%	7%	-3%	0%	42
COc1ccc(CCN2C(=O)c3[nH]nc(-c4ccccc4O)c3C2c2ccccc2)cc1 (centres undefined)	5.2µM*	5.8µM*	·	·	·
C[C@@]12CCC(O)C[C@H]1CCc1ccccc12 (some centres undefined)	7%	-15%	·	·	·
O=C(O)C1CCCN1c1ncnc2ccccc12 (centres undefined)	-37%	-10%	8%	0%	23
C[C@H]1CN([C@@H](C)CO)S(=O)(=O)c2ccc(-c3ccc(C#N)cc3)cc2O[C@H]1CN(C)C(=O)CN(C)C	-3%	6%	14%	4%	13
Cc1ccccc1Nc1c(-c2ccc(Cl)s2)nc2ccccn12	-5%	?	-3%	-3%	·
COc1cc(/C=C2\SC(=S)N(Nc3ccccc3)C2=O)ccc1O	?	?	2%	-1%	1
CCN(CC)S(=O)(=O)c1ccc(NC(=S)NC(=O)C2CCC2)cc1	18µM*	?	-10%	-12%	-17
C[n+]1cccc(NC(=O)c2ccccc2)c1	-10%	0%	7%	22%	0
O=C(Nc1nc(-c2ccccn2)cs1)C1CC1	23µM*	18µM*	-9%	-6%	-1
CC1(C)CCN2CCC(C)(C)c3c(O)ccc1c32	3.3µM*	3.7µM*	?	?	14
CC(C)CSc1nnc(CNC(=O)c2ccccn2)n1C	4%	-7%	·	·	·
CSC1=NCCN1C(=O)c1ccc(S(=O)(=O)N2CCCCC2)cc1	?	?	0%	2%	6
COc1cc(OC)c(OC)cc1CNC(=O)c1cccc(S(=O)(=O)N2CCc3ccccc3C2)c1	13µM*	8.2µM*	-29%	?	9
COC(=O)C1=C(C)N(Cc2ccccc2)C(=NCC2CC2)N[C@H]1c1ccccc1	21µM*	23µM*	-13%	1%	-14
COCc1cc(C)nc(SCc2ccc([N+](=O)[O-])cc2)c1C#N	-22%	-16%	5%	5%	-17
Cc1sc(NC(=O)c2ccco2)c(CN2CCN(c3ccc(F)cc3)CC2)c1C	21µM*	12µM*	-13%	-2%	-3
CCCCOc1ccc(-c2nnn(CC(=O)NCc3ccco3)n2)cc1	4.6µM*	4.6µM*	7.9µM*	7.1µM*	30
COc1cc2c(cc1OC)C(C(=O)Nc1ccccc1N1CCN(C)CC1)C1c3ccccc3CCN1C2=O (centres undefined)	?	-21%	13%	0%	?
CSc1nnc2c3cc(F)ccc3n(Cc3ccccc3)c2n1	4%	-10%	-3%	-2%	-2
